In the supplement of paper PMC8728848:
Shown is part of a subset that was picked to be rich in the strongest signals.

Key:
Test in all cases: glycan array binding signal (z-score within array); higher = stronger binding
Details in all cases: glycan notation: IUPAC condensed, linker removed
[1] = molecular target: Fuc(a1-2)[GalNAc(a1-3)]Gal(b1-3)GlcNAc(b1-3)GalNAc
Summary of the method: (§1)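 The Consortium for Functional Glycomics database supplied 3228 glycan arrays, of which those lacking an available protein sequence were dropped. The binding signal, a within-array Z-score, was averaged across arrays of the same protein sequence and across linkers. Negative scores can be read as non-binding.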

[2] = molecular target: Fuc(a1-2)[GalNAc(a1-3)]Gal(b1-4)Glc
Summary of the method: as §1

[3] = molecular target: Fuc(a1-3)[Gal3S(b1-4)]GlcNAc6S
Summary of the method: as §1

Gal(a1-3)Gal(b1-4)GlcNAc = molecular target: Gal(a1-3)Gal(b1-4)GlcNAc
Summary of the method: as §1

Gal(a1-6)Glc = molecular target: Gal(a1-6)Glc
Summary of the method: as §1

[4] = molecular target: Gal(b1-3)GlcNAc(a1-6)Gal(b1-4)GlcNAc
Summary of the method: as §1

[5] = molecular target: Gal(b1-3)[Fuc(a1-4)]GlcNAc(b1-6)GalNAc
Summary of the method: as §1

Gal(b1-4)Glc = molecular target: Gal(b1-4)Glc
Summary of the method: as §1

[6] = molecular target: Gal(b1-4)GlcNAc(b1-2)Man(a1-3)[Gal(b1-4)GlcNAc(b1-2)Man(a1-6)][GlcNAc(b1-4)]Man(b1-4)GlcNAc(b1-4)[Fuc(a1-6)]GlcNAc
Summary of the method: as §1

[7] = molecular target: Gal(b1-4)GlcNAc(b1-2)Man(a1-6)[GlcNAc(b1-2)Man(a1-3)]Man(b1-4)GlcNAc(b1-4)GlcNAc
Summary of the method: as §1

[8] = molecular target: Gal(b1-4)GlcNAc(b1-2)Man(a1-6)[Man(a1-3)]Man(b1-4)GlcNAc(b1-4)GlcNAc
Summary of the method: as §1

[9] = molecular target: Gal(b1-4)GlcNAc(b1-2)[Gal(b1-4)GlcNAc(b1-6)]Man(a1-6)[Gal(b1-4)GlcNAc(b1-2)Man(a1-3)]Man(b1-4)GlcNAc(b1-4)GlcNAc
Summary of the method: as §1

[10] = molecular target: Gal(b1-4)GlcNAc(b1-3)Gal(b1-4)GlcNAc
Summary of the method: as §1

[11] = molecular target: Gal(b1-4)GlcNAc(b1-3)Gal(b1-4)GlcNAc(b1-2)Man(a1-3)[Gal(b1-4)GlcNAc(b1-3)Gal(b1-4)GlcNAc(b1-2)Man(a1-6)]Man(b1-4)GlcNAc(b1-4)GlcNAc
Summary of the method: as §1

[12] = molecular target: Gal(b1-4)GlcNAc(b1-3)Gal(b1-4)GlcNAc(b1-2)[Gal(b1-4)GlcNAc(b1-3)Gal(b1-4)GlcNAc(b1-6)]Man(a1-6)[Gal(b1-4)GlcNAc(b1-3)Gal(b1-4)GlcNAc(b1-2)Man(a1-3)]Man(b1-4)GlcNAc(b1-4)[Fuc(a1-6)]GlcNAc
Summary of the method: as §1

[13] = molecular target: Gal(b1-4)GlcNAc(b1-3)Gal(b1-4)GlcNAc(b1-3)Gal(b1-4)GlcNAc(b1-2)[Gal(b1-4)GlcNAc(b1-3)Gal(b1-4)GlcNAc(b1-3)Gal(b1-4)GlcNAc(b1-6)]Man(a1-6)[Gal(b1-4)GlcNAc(b1-3)Gal(b1-4)GlcNAc(b1-3)Gal(b1-4)GlcNAc(b1-2)Man(a1-3)]Man(b1-4)GlcNAc(b1-4)[Fuc(a1-6)]GlcNAc
Summary of the method: as §1

[14] = molecular target: Gal(b1-4)GlcNAc(b1-3)Gal(b1-4)GlcNAc(b1-3)Gal(b1-4)GlcNAc(b1-3)Gal(b1-4)GlcNAc(b1-2)Man(a1-3)[Gal(b1-4)GlcNAc(b1-3)Gal(b1-4)GlcNAc(b1-3)Gal(b1-4)GlcNAc(b1-3)Gal(b1-4)GlcNAc(b1-2)Man(a1-6)]Man(b1-4)GlcNAc(b1-4)GlcNAc
Summary of the method: as §1

[15] = molecular target: Gal(b1-4)GlcNAc(b1-3)Gal(b1-4)GlcNAc(b1-3)Gal(b1-4)GlcNAc(b1-3)Gal(b1-4)GlcNAc(b1-2)[Gal(b1-4)GlcNAc(b1-3)Gal(b1-4)GlcNAc(b1-3)Gal(b1-4)GlcNAc(b1-3)Gal(b1-4)GlcNAc(b1-6)]Man(a1-6)[Gal(b1-4)GlcNAc(b1-3)Gal(b1-4)GlcNAc(b1-3)Gal(b1-4)GlcNAc(b1-3)Gal(b1-4)GlcNAc(b1-2)Man(a1-3)]Man(b1-4)GlcNAc(b1-4)[Fuc(a1-6)]GlcNAc
Summary of the method: as §1

[16] = molecular target: Gal(b1-4)GlcNAc(b1-3)Gal(b1-4)GlcNAc(b1-3)Gal(b1-4)GlcNAc(b1-3)Gal(b1-4)GlcNAc(b1-3)Gal(b1-4)GlcNAc(b1-2)Man(a1-3)[Gal(b1-4)GlcNAc(b1-3)Gal(b1-4)GlcNAc(b1-3)Gal(b1-4)GlcNAc(b1-3)Gal(b1-4)GlcNAc(b1-3)Gal(b1-4)GlcNAc(b1-2)Man(a1-6)]Man(b1-4)GlcNAc(b1-4)GlcNAc
Summary of the method: as §1

[17] = molecular target: Gal(b1-4)GlcNAc(b1-3)Gal(b1-4)GlcNAc(b1-3)Gal(b1-4)GlcNAc(b1-3)Gal(b1-4)GlcNAc(b1-3)Gal(b1-4)GlcNAc(b1-2)Man(a1-3)[Gal(b1-4)GlcNAc(b1-3)Gal(b1-4)GlcNAc(b1-3)Gal(b1-4)GlcNAc(b1-3)Gal(b1-4)GlcNAc(b1-3)Gal(b1-4)GlcNAc(b1-2)Man(a1-6)]Man(b1-4)GlcNAc(b1-4)[Fuc(a1-6)]GlcNAc
Summary of the method: as §1

[18] = molecular target: Gal(b1-4)GlcNAc(b1-3)Gal(b1-4)GlcNAc(b1-3)Gal(b1-4)GlcNAc(b1-3)Gal(b1-4)GlcNAc(b1-3)Gal(b1-4)GlcNAc(b1-2)[Gal(b1-4)GlcNAc(b1-3)Gal(b1-4)GlcNAc(b1-3)Gal(b1-4)GlcNAc(b1-3)Gal(b1-4)GlcNAc(b1-3)Gal(b1-4)GlcNAc(b1-6)]Man(a1-6)[Gal(b1-4)GlcNAc(b1-3)Gal(b1-4)GlcNAc(b1-3)Gal(b1-4)GlcNAc(b1-3)Gal(b1-4)GlcNAc(b1-3)Gal(b1-4)GlcNAc(b1-2)Man(a1-3)]Man(b1-4)GlcNAc(b1-4)[Fuc(a1-6)]GlcNAc
Summary of the method: as §1

[19] = molecular target: Gal(b1-4)GlcNAc(b1-6)Gal(b1-4)GlcNAc
Summary of the method: as §1

[20] = molecular target: Gal(b1-4)GlcNAc(b1-6)GalNAc
Summary of the method: as §1

Gal3S4S(b1-4)GlcNAc = molecular target: Gal3S4S(b1-4)GlcNAc
Summary of the method: as §1

Gal6S(b1-4)Glc = molecular target: Gal6S(b1-4)Glc
Summary of the method: as §1

Gal6S(b1-4)Glc6S = molecular target: Gal6S(b1-4)Glc6S
Summary of the method: as §1

Gal6S(b1-4)GlcNAc = molecular target: Gal6S(b1-4)GlcNAc
Summary of the method: as §1

B1: Epa23 (Candida glabrata) (protein)
chain: MGSSHHHHHHSSGLVPRGSHMIPNPFEGTINNFPSGCSPNHGLYNRGLTMELYNYSYIHPQSIQSYFNTSTLKKMEKGQCWDPSYLDVNYPRTGYKTHNRFAKVNGIDGILDFEFNPTRSCVPSKGQLPQNYNYPLQFTLSNFTMLLYGYFKPKVTAKHTFTIFADDLLFLNFGAGNAFDCCQQQDTIDDFGNYQAYALWGSDTQQNTLTVNLDANIYYPIRMFYNNRDFKGALNMYFTTDESNTKINDFSGYLFNIPDSSEGCPAHISYETECGNVSG
For B1, the “glycan array binding signal (z-score)” value [1] was -0.229, the “glycan array binding signal (z-score)” value [2] was -0.234 and the “glycan array binding signal (z-score)” value [3] was -0.161. The “glycan array binding signal (z-score)” value (Gal(a1-3)Gal(b1-4)GlcNAc) was -0.008, the “glycan array binding signal (z-score)” value (Gal(a1-6)Glc) was -0.007 and the “glycan array binding signal (z-score)” value [4] was -0.078. The “glycan array binding signal (z-score)” value [5] was -0.177, the “glycan array binding signal (z-score)” value (Gal(b1-4)Glc) was -0.134 and the “glycan array binding signal (z-score)” value [6] was -0.232. The “glycan array binding signal (z-score)” value [7] was -0.223, the “glycan array binding signal (z-score)” value [8] was -0.182 and the “glycan array binding signal (z-score)” value [9] was 0.12. The “glycan array binding signal (z-score)” value [10] was 0.139, the “glycan array binding signal (z-score)” value [11] was 0.484 and the “glycan array binding signal (z-score)” value [12] was 2.44. The “glycan array binding signal (z-score)” value [13] was 3.33, the “glycan array binding signal (z-score)” value [14] was 2.62 and the “glycan array binding signal (z-score)” value [15] was 3.79. For the same binder, the “glycan array binding signal (z-score)” value [16] was 3.01, the “glycan array binding signal (z-score)” value [17] was 2.83 and the “glycan array binding signal (z-score)” value [18] was 4.71. For the same binder, the “glycan array binding signal (z-score)” value [19] was 1.43, the “glycan array binding signal (z-score)” value [20] was 0.008 and the “glycan array binding signal (z-score)” value (Gal3S4S(b1-4)GlcNAc) was -0.241. The “glycan array binding signal (z-score)” value (Gal6S(b1-4)Glc) was 6.7, the “glycan array binding signal (z-score)” value (Gal6S(b1-4)Glc6S) was 11.8 and the “glycan array binding signal (z-score)” value (Gal6S(b1-4)GlcNAc) was 5.69.
